Common to all, as to assay: DAPPL (digital affinity profiling via proximity ligation, sequencing); 10 mM Tris-HCl pH 7.5, 50 mM NaCl, 1 mM DTT, 4% glycerol, room temperature, 30 min; GST-TFs on glutathione beads, 16-mer random dsDNA library, 0.1% formaldehyde crosslink after washing; high values mean tight binding
What all share (conditions): protein: recombinant; tags: N-terminal GST; dsDNA, one strand shown

One assay deals with T1, FLI1 (Homo sapiens, UniProt Q01543 1-452).
T1 sequence: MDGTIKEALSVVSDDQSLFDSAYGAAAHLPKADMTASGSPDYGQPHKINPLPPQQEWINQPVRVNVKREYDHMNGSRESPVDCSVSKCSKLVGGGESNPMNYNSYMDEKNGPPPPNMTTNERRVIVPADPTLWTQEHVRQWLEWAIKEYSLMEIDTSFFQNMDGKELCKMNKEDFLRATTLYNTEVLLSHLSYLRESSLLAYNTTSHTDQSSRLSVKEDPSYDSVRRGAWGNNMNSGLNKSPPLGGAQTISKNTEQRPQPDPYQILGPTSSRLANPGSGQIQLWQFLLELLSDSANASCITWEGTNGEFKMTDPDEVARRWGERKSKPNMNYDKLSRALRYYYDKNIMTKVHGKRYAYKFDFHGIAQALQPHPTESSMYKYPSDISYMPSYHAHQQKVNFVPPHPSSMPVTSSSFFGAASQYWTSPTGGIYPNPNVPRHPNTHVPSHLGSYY
The method, boiled down:
(§1)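 Sequencing on an Illumina NextSeq500 followed washing, crosslinking with 0.1% formaldehyde, proximity ligation (BsaI/T4 ligase, 1 h, 37 °C) and PCR amplification of pools that had been incubated for 30 min at room temperature with 200 nmole of a random double-stranded 16-mer DNA library in Tris/NaCl/DTT/glycerol buffer. Each pool held DNA-barcoded human transcription factors, expressed in yeast as GST fusions and captured on glutathione beads, plus a tag-only sample. Binding signal is a hexamer's read frequency for a factor divided by its frequency in the tag-only sample.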

In the next assay the target is T2, ELK1 (Homo sapiens, UniProt P19419 1-428).
T2 sequence: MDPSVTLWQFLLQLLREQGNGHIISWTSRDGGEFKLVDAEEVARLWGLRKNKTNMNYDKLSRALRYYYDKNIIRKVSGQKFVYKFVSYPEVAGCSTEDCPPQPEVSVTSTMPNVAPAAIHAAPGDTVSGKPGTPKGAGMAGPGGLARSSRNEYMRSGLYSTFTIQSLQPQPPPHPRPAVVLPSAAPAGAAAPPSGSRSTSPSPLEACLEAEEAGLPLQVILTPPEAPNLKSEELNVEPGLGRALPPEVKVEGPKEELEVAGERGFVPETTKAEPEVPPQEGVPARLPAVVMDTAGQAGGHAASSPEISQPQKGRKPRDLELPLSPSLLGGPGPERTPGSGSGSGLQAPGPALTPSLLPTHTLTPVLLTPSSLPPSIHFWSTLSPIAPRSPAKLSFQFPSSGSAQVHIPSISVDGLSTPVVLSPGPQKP
A digest of the protocol: as §1

A further assay deals with T3, GABPA (Homo sapiens, UniProt Q06546 1-454).
T3 sequence: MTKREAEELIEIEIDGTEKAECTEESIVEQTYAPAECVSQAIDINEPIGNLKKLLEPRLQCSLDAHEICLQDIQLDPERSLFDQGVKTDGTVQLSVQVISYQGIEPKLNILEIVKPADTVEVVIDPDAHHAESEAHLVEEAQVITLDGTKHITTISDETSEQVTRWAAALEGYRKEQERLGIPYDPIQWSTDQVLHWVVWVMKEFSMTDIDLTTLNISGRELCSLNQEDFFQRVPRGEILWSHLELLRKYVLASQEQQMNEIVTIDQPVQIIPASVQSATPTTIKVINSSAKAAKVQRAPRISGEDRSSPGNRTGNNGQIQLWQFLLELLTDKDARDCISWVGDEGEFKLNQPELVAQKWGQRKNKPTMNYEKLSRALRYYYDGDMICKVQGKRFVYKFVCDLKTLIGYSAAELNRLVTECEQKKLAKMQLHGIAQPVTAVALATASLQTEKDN
The method, boiled down: as §1

A further assay has as its target T4, ERG (Homo sapiens, UniProt P11308 1-479).
T4 sequence: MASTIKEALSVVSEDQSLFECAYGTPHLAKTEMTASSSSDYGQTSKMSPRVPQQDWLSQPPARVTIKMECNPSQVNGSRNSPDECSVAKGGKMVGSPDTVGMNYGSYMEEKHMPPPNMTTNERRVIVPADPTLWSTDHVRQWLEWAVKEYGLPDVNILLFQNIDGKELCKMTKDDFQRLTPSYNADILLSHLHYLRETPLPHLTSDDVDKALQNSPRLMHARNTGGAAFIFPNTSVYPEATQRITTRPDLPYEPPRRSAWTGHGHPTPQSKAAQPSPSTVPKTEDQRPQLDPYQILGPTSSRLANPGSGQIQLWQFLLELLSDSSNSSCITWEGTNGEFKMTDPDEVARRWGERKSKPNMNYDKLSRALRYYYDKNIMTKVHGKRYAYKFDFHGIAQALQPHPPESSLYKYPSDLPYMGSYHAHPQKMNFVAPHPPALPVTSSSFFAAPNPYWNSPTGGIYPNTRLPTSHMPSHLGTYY
The method, boiled down: as §1

The target in another assay is ELF1 (Homo sapiens, UniProt P32519 1-619). A digest of the protocol: as §1
Another assay addresses T5, EHF (Homo sapiens, UniProt Q9NZC4 1-300).
T5 sequence: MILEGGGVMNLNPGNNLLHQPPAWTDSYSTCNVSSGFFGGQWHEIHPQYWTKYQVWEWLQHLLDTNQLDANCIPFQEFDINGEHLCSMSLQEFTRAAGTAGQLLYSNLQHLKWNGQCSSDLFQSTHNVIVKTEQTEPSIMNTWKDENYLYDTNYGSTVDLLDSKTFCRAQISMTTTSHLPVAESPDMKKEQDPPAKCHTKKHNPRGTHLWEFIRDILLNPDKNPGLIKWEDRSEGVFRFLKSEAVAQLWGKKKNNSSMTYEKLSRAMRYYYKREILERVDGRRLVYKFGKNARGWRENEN
A digest of the protocol: as §1

The next assay deals with SPI1 (Homo sapiens, UniProt P17947 1-270). The method, boiled down: as §1
Another assay has as its target SPIB (Homo sapiens, UniProt Q01892 1-262). The method, boiled down: as §1
Another assay concerns the target T6, ELK3 (Homo sapiens, UniProt P41970 1-407).
T6 sequence: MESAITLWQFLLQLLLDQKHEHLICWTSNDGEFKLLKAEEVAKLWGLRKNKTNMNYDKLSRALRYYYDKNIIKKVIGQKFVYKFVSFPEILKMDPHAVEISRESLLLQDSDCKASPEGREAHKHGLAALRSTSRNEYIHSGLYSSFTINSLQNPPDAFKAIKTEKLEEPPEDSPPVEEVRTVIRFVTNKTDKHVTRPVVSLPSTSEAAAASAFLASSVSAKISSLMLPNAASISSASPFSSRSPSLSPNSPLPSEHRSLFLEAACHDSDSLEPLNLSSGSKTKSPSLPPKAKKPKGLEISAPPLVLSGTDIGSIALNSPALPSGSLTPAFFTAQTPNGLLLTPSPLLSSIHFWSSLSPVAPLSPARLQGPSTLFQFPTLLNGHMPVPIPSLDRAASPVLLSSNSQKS
A digest of the protocol: as §1

Results on 7 sequences are retold here after publication PMC7862700, “An all-to-all approach to the identification of sequence-specific readers for epigenetic DNA modifications on cytosine”.

Chain of ELF1 (P32519 whole entry): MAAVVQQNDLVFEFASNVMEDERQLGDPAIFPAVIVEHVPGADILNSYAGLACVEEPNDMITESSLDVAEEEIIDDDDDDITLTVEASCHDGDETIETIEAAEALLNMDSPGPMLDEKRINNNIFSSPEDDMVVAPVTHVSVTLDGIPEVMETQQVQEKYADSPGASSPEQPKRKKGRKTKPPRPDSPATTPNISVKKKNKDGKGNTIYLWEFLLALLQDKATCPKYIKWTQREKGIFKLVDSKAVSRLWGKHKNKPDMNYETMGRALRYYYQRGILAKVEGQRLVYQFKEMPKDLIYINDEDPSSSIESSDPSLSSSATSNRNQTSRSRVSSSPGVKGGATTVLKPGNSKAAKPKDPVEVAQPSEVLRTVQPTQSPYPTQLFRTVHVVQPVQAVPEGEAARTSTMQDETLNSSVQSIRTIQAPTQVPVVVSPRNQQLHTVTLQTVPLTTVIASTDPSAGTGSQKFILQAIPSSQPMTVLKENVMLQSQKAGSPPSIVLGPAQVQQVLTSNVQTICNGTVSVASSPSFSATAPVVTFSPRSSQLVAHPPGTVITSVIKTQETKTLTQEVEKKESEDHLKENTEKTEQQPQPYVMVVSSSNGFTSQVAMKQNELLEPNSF
Chain of SPIB (Q01892 whole entry): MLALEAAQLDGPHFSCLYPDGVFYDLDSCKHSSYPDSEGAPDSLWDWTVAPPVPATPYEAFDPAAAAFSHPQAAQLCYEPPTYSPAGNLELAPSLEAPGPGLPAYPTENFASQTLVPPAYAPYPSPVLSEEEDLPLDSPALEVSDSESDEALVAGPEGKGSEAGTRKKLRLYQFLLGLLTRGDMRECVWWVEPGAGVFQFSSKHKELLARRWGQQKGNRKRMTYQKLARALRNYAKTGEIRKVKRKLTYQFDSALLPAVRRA

As to TTTCGT, the binding signal is 1.31 fold enrichment (6-mer frequency, TF over GST control) with FLI1; 1.38 fold enrichment (6-mer frequency, TF over GST control) with ELK1; 1.37 fold enrichment (6-mer frequency, TF over GST control) with GABPA; 1.23 fold enrichment (6-mer frequency, TF over GST control) in the assay with ERG; 1.41 fold enrichment (6-mer frequency, TF over GST control) with ELF1; 1.46 fold enrichment (6-mer frequency, TF over GST control) in the assay with EHF. Further, the binding signal with SPI1 was 1.27 fold enrichment (6-mer frequency, TF over GST control); with SPIB, 1.47 fold enrichment (6-mer frequency, TF over GST control); in the assay with ELK3 it was 1.25 fold enrichment (6-mer frequency, TF over GST control).
Regarding CCTGAT, the binding signal was 1.27 fold enrichment (6-mer frequency, TF over GST control) in the assay with FLI1; 1.56 fold enrichment (6-mer frequency, TF over GST control) with ELK1; 1.5 fold enrichment (6-mer frequency, TF over GST control) with GABPA; 1.42 fold enrichment (6-mer frequency, TF over GST control) with ERG; 1.38 fold enrichment (6-mer frequency, TF over GST control) in the assay with ELF1; 1.45 fold enrichment (6-mer frequency, TF over GST control) in the assay with EHF. Also, the binding signal in the assay with SPI1 is 1.5 fold enrichment (6-mer frequency, TF over GST control); with SPIB, 1.6 fold enrichment (6-mer frequency, TF over GST control); with ELK3, 1.45 fold enrichment (6-mer frequency, TF over GST control).
For TAGCTC, the binding signal with FLI1 was 1.17 fold enrichment (6-mer frequency, TF over GST control); in the assay with ELK1 it was 1.13 fold enrichment (6-mer frequency, TF over GST control); with GABPA it was 1.2 fold enrichment (6-mer frequency, TF over GST control); with ERG it was 1.11 fold enrichment (6-mer frequency, TF over GST control); with ELF1 it was 1.18 fold enrichment (6-mer frequency, TF over GST control); with EHF, 1.25 fold enrichment (6-mer frequency, TF over GST control). The binding signal with SPI1 is 1.21 fold enrichment (6-mer frequency, TF over GST control); in the assay with SPIB, 1.05 fold enrichment (6-mer frequency, TF over GST control); with ELK3, 1.28 fold enrichment (6-mer frequency, TF over GST control).
As for CTTATA, the binding signal with FLI1 was 1.3 fold enrichment (6-mer frequency, TF over GST control); in the assay with ELK1, 1.33 fold enrichment (6-mer frequency, TF over GST control); with GABPA, 1.41 fold enrichment (6-mer frequency, TF over GST control); with ERG it was 1.28 fold enrichment (6-mer frequency, TF over GST control); with ELF1, 1.33 fold enrichment (6-mer frequency, TF over GST control); with EHF, 1.4 fold enrichment (6-mer frequency, TF over GST control). The binding signal in the assay with SPI1 was 1.43 fold enrichment (6-mer frequency, TF over GST control); with SPIB it was 1.39 fold enrichment (6-mer frequency, TF over GST control); with ELK3, 1.29 fold enrichment (6-mer frequency, TF over GST control).
Take CTTGGA: the binding signal with FLI1 was 1.28 fold enrichment (6-mer frequency, TF over GST control); with ELK1, 1.15 fold enrichment (6-mer frequency, TF over GST control); with GABPA, 1.16 fold enrichment (6-mer frequency, TF over GST control); with ERG it was 1.17 fold enrichment (6-mer frequency, TF over GST control); in the assay with ELF1, 1.27 fold enrichment (6-mer frequency, TF over GST control); with EHF, 1.13 fold enrichment (6-mer frequency, TF over GST control). The binding signal was 1.14 fold enrichment (6-mer frequency, TF over GST control) with SPI1; 1.2 fold enrichment (6-mer frequency, TF over GST control) with SPIB; 1.17 fold enrichment (6-mer frequency, TF over GST control) with ELK3.
With GGCCTT, the binding signal in the assay with FLI1 is 1.17 fold enrichment (6-mer frequency, TF over GST control); with ELK1 it was 1.18 fold enrichment (6-mer frequency, TF over GST control); in the assay with GABPA, 1.29 fold enrichment (6-mer frequency, TF over GST control); with ERG it was 1.16 fold enrichment (6-mer frequency, TF over GST control); with ELF1, 1.09 fold enrichment (6-mer frequency, TF over GST control); with EHF it was 1.13 fold enrichment (6-mer frequency, TF over GST control). In addition, the binding signal with SPI1 is 1.18 fold enrichment (6-mer frequency, TF over GST control); with SPIB, 1.19 fold enrichment (6-mer frequency, TF over GST control); in the assay with ELK3 it was 1.17 fold enrichment (6-mer frequency, TF over GST control).
For CCTCCT, the binding signal in the assay with FLI1 was 1.72 fold enrichment (6-mer frequency, TF over GST control); with ELK1, 1.45 fold enrichment (6-mer frequency, TF over GST control); with GABPA, 1.57 fold enrichment (6-mer frequency, TF over GST control); with ERG, 1.45 fold enrichment (6-mer frequency, TF over GST control); in the assay with ELF1 it was 1.5 fold enrichment (6-mer frequency, TF over GST control); with EHF it was 1.42 fold enrichment (6-mer frequency, TF over GST control). Moreover, the binding signal with SPI1 is 1.7 fold enrichment (6-mer frequency, TF over GST control); in the assay with SPIB, 1.61 fold enrichment (6-mer frequency, TF over GST control); with ELK3, 1.48 fold enrichment (6-mer frequency, TF over GST control).
